{"source": "the supplement of paper PMC12045047", "note": "Values without a mark were called inactive."}
{"test_system": "primary human airway basal cells (HBEC, luciferase-transduced)", "experiment": "proliferation (luciferase bioluminescence) Z score relative to plate mean; higher = more proliferation / more cells, active = 1.96 or more", "conditions": "donor: 1; 0.5 µM; library: ENZO Libraries; 4 days", "description": "(§1)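 Primary human bronchial epithelial (airway basal) cells from two donors, lentivirally transduced with pHIV-Luc-ZsGreen, were seeded at 2000 cells/well in 384-well plates in FAD medium with ENZO or Prestwick library compounds and cultured for 4 days. Luciferin was then added and bioluminescence was read as a measure of cell number. Relative light units were converted to Z scores against the plate, and the mean of triplicate wells is reported.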"}
{"smiles": "NC(N)=NCCC[C@H](NC(=O)[C@@H]1CCCN1C(=O)[C@H](N)Cc1ccccc1)C(=O)CCl", "proliferation": 0.533}
{"smiles": "N#CC(=Cc1ccc2[nH]ccc2c1)C(N)=C(C#N)C#N", "proliferation": 0.0615}
{"smiles": "Oc1cc(O)cc(/C=C/c2ccc(O)c(O)c2)c1", "note": "[Piceatannol]", "proliferation": -0.115}
{"smiles": "CC(NC(=O)C(Cc1ccccc1)NC(=O)OCc1ccccc1)C(=O)CF", "note": "(stereo not given)", "proliferation": -0.176}
{"smiles": "N#C/C(=C\\c1ccc(O)c(O)c1)C(=O)Nc1ccccc1", "proliferation": 0.183}
{"smiles": "N[C@H](C(=O)O)[C@@H]1CC(Cl)=NO1", "note": "[Acivicin]", "proliferation": -0.75}
{"smiles": "NC(=O)c1cccc(-c2cccc(OC(=O)NC3CCCCC3)c2)c1", "proliferation": 0.0752}
{"smiles": "CCOC(=O)C1=CN(Cc2ccccc2)C=C(C(=O)OCC)C1c1ccccc1", "proliferation": 0.415}
{"smiles": "CCCC[C@@H](C=O)NC(=O)[C@H](CC(C)C)NC(=O)OCc1ccccc1", "note": "[Calpeptin]", "proliferation": -0.319}
{"smiles": "O=c1cc(-c2ccc(O)cc2)oc2cc(O)cc(O)c12", "note": "[Apigenin]", "proliferation": 0.308}
{"smiles": "CC(=O)Nc1ccc(C(=O)Nc2ccccc2N)cc1", "proliferation": 0.183}
{"smiles": "Nc1ncn([C@H]2C[C@H](O)[C@@H](CO)O2)c(=O)n1", "note": "[5-Aza-2'-deoxycytidine]", "proliferation": -0.383}
{"smiles": "N#CC(C#N)=C(N)/C(C#N)=C/c1cc(O)c(O)c(O)c1", "proliferation": -0.239}
{"smiles": "CCOC(=O)[C@H](CCc1ccccc1)N[C@@H](C)C(=O)N1CCC[C@H]1C(=O)O", "note": "[Enalapril]", "proliferation": -0.154}
{"smiles": "CC(C)C(=O)SCCCCCCC(=O)Nc1nc(-c2ccccc2)cs1", "proliferation": 0.111}
{"smiles": "O=c1oc(Cl)c(Cl)c2ccccc12", "note": "[34-Dichloroisocoumarin]", "proliferation": 0.257}
{"smiles": "O=c1c(-c2ccc(O)cc2)coc2cc(O)ccc12", "note": "[Daidzein]", "proliferation": 0.207}
{"smiles": "CCCC[C@@H](C=O)NC(=O)OC(C)(C)C", "proliferation": 0.474}
{"smiles": "CC(C)CCNC(=O)[C@H](CC(C)C)NC(=O)[C@H]1O[C@@H]1C(=O)O", "proliferation": -0.298}
{"smiles": "O=C1Nc2ccc(I)cc2/C1=C/c1cc(Br)c(O)c(Br)c1", "proliferation": -0.115}
{"test_system": "primary human airway basal cells (HBEC, luciferase-transduced)", "experiment": "proliferation (luciferase bioluminescence) Z score relative to plate mean; higher = more proliferation / more cells, active = 1.96 or more", "conditions": "donor: 1; 5 µM; library: ENZO Libraries; 4 days", "description": "as §1"}
{"smiles": "NC(N)=NCCC[C@H](NC(=O)[C@@H]1CCCN1C(=O)[C@H](N)Cc1ccccc1)C(=O)CCl", "proliferation": -0.142}
{"smiles": "N#CC(=Cc1ccc2[nH]ccc2c1)C(N)=C(C#N)C#N", "proliferation": -0.386}
{"smiles": "Oc1cc(O)cc(/C=C/c2ccc(O)c(O)c2)c1", "note": "[Piceatannol]", "proliferation": 1.52}
{"smiles": "CC(NC(=O)C(Cc1ccccc1)NC(=O)OCc1ccccc1)C(=O)CF", "note": "(stereo not given)", "proliferation": -0.114}
{"smiles": "N#C/C(=C\\c1ccc(O)c(O)c1)C(=O)Nc1ccccc1", "proliferation": 0.06}
{"smiles": "N[C@H](C(=O)O)[C@@H]1CC(Cl)=NO1", "note": "[Acivicin]", "proliferation": -1.56}
{"smiles": "NC(=O)c1cccc(-c2cccc(OC(=O)NC3CCCCC3)c2)c1", "proliferation": 0.55}
{"smiles": "CCOC(=O)C1=CN(Cc2ccccc2)C=C(C(=O)OCC)C1c1ccccc1", "proliferation": 0.65}
{"smiles": "CCCC[C@@H](C=O)NC(=O)[C@H](CC(C)C)NC(=O)OCc1ccccc1", "note": "[Calpeptin]", "proliferation": 0.152}
{"smiles": "O=c1cc(-c2ccc(O)cc2)oc2cc(O)cc(O)c12", "note": "[Apigenin]", "proliferation": "3.23 (active)"}
{"smiles": "CC(=O)Nc1ccc(C(=O)Nc2ccccc2N)cc1", "proliferation": -0.038}
{"smiles": "Nc1ncn([C@H]2C[C@H](O)[C@@H](CO)O2)c(=O)n1", "note": "[5-Aza-2'-deoxycytidine]", "proliferation": -0.302}
{"smiles": "N#CC(C#N)=C(N)/C(C#N)=C/c1cc(O)c(O)c(O)c1", "proliferation": -0.228}
{"smiles": "CCOC(=O)[C@H](CCc1ccccc1)N[C@@H](C)C(=O)N1CCC[C@H]1C(=O)O", "note": "[Enalapril]", "proliferation": -0.126}
{"smiles": "CC(C)C(=O)SCCCCCCC(=O)Nc1nc(-c2ccccc2)cs1", "proliferation": 0.205}
{"smiles": "O=c1oc(Cl)c(Cl)c2ccccc12", "note": "[34-Dichloroisocoumarin]", "proliferation": 0.055}
{"smiles": "O=c1c(-c2ccc(O)cc2)coc2cc(O)ccc12", "note": "[Daidzein]", "proliferation": 1.72}
{"smiles": "CCCC[C@@H](C=O)NC(=O)OC(C)(C)C", "proliferation": -0.0416}
{"smiles": "CC(C)CCNC(=O)[C@H](CC(C)C)NC(=O)[C@H]1O[C@@H]1C(=O)O", "proliferation": -0.117}
{"smiles": "O=C1Nc2ccc(I)cc2/C1=C/c1cc(Br)c(O)c(Br)c1", "proliferation": -0.66}
